We go through 18 molecules from PubChem BioAssay AID1345085 (National Center for Advancing Translational Sciences (NCATS), 2018).

Results filed as inconclusive are left out. Calls of active or inactive are those of the source. Calls follow the shape of the dose curve; as a rule, active = well fitted cell-killing curve with a large enough effect; inconclusive = small, poorly fitted or top-dose-only effect, or effect the other way; inactive = no such curve, though single readings can be large or run the other way.
Potency is read from the fitted curve at half-maximal effect.

The experiment deals with Tov-21-G. Nature of the experiment: Confirmatory qHTS for gynecologic anti-cancer compounds from libraries of approved drugs and bioactive compounds. Also: nearly all actives have a fitted effect of over 55% in size. The settings on record: gynecologic cancer cell panel viability, ATPlite luminescence, 48 h; series mostly up to 57.7 µM. The essentials:
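ATPlite luminescence read-out of cell viability; IC50 from 11-point 1:3 titrations, 57.5 uM to 0.977 nM, 48 h compound exposure at 37 C, 5% CO2. Cells seeded at 1,000/well 16 h before dosing.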
A general note: Quantitative high-throughput screening tests each substance at several concentrations.
With `CCCC(Nc1nc(-c2ccc(NC(=O)NCC)c(OC)c2)ncc1C)c1cccnc1` (stereo not drawn), the Potency was 0.0306 µM (active).

On to `Cc1cc(Nc2cc(N3CCN(C)CC3)nc(/C=C/c3ccccc3)n2)n[nH]1`, for which the Potency is 1.72 µM (active).

Regarding `CCCCc1nc2cc(/C=C/C(=O)NO)ccc2n1CCN(CC)CC`, the Potency was 3.06 µM (active).

For `Cc1nc(Nc2n[nH]c3c2CN(C(=O)NC(CN(C)C)c2ccccc2)C3(C)C)c2sccc2n1` (stereo not drawn), the Potency was 2.43 µM (active).

For the molecule `CC(C)c1nn(-c2c(Cl)cccc2Cl)c2nc(Cc3ccc(OCCO)cc3)[nH]c(=O)c12`, the Potency is 0.0863 µM (active).

For `O=C1c2c(O)ccc(O)c2C(=O)c2c(NCCNCCO)ccc(NCCNCCO)c21`, the Potency is 4.32 µM (active).

For the molecule `Nc1nc(=S)c2[nH]cnc2[nH]1`, the Potency result was “inactive”.

Turning to `O=C(/C=C/c1cccc(S(=O)(=O)Nc2ccccc2)c1)NO`, the Potency is 4.73 µM (active).

As to `CCc1c2c(nc3ccc(O)cc13)-c1cc3c(c(=O)n1C2)COC(=O)[C@]3(O)CC`, the Potency is 1.09 µM (active).

For `CCn1cc(-c2ccnc3[nH]c(-c4cccc(CN(C)C)c4)cc23)c(-c2ccc(NC(=O)N(C)C)cc2)n1`, the Potency is 7.49 µM (active).

For `CCCCc1oc2ccccc2c1C(=O)c1cc(I)c(OCCN(CC)CC)c(I)c1`, the Potency is 56.2 µM (active).

`Nc1ncn([C@@H]2O[C@H](CO)[C@@H](O)[C@H]2O)c(=O)n1`: the Potency was 19.3 µM (active).

`COc1cc(N2CCC(N3CCN(C)CC3)CC2)ccc1Nc1ncc(Cl)c(Nc2ccccc2S(=O)(=O)C(C)C)n1`: the Potency was 6.11 µM (active).

Turning to `OC[C@H]1O[C@@H](n2cnc3c(=S)nc[nH]c32)[C@H](O)[C@@H]1O`, the Potency entry is “inactive”.

Take `CCOc1cc2ncc(C#N)c(Nc3ccc(F)c(Cl)c3)c2cc1NC(=O)/C=C/CN(C)C`: the Potency is 2.17 µM (active).

Turning to `CCC1=CC2CN(C1)Cc1c([nH]c3ccccc13)[C@@](C(=O)OC)(c1cc3c(cc1OC)N(C)[C@H]1[C@@](O)(C(=O)OC)[C@H](OC(C)=O)[C@]4(CC)C=CCN5CC[C@]31[C@@H]54)C2` (stereo partly drawn), the Potency was 2.37 µM (active).

In the case of `CCc1c2c(nc3ccc(OC(=O)N4CCC(N5CCCCC5)CC4)cc13)-c1cc3c(c(=O)n1C2)COC(=O)[C@]3(O)CC`, the Potency is 21.7 µM (active).

For the molecule `CC(C)C[C@H](NC(=O)[C@H](CCc1ccccc1)NC(=O)CN1CCOCC1)C(=O)N[C@@H](Cc1ccccc1)C(=O)N[C@@H](CC(C)C)C(=O)[C@@]1(C)CO1`, the Potency is 2.17 µM (active).
